High-throughput results deposited in PubChem BioAssay by several laboratories.
Most compounds without a hit are left out; they make up all but 4.6% or so of the library.
AHR act – activates the human aryl hydrocarbon receptor. P35869. AHR-responsive luciferase reporter cells, luminescence. activation, % at 5 µM. actives 2.5% (n = 320,000). AID 2796; in the data active means activation above about 47%;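 further: 0% = vehicle wells and 100% = reference agonist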
Target sequence (P35869 whole entry, looked up): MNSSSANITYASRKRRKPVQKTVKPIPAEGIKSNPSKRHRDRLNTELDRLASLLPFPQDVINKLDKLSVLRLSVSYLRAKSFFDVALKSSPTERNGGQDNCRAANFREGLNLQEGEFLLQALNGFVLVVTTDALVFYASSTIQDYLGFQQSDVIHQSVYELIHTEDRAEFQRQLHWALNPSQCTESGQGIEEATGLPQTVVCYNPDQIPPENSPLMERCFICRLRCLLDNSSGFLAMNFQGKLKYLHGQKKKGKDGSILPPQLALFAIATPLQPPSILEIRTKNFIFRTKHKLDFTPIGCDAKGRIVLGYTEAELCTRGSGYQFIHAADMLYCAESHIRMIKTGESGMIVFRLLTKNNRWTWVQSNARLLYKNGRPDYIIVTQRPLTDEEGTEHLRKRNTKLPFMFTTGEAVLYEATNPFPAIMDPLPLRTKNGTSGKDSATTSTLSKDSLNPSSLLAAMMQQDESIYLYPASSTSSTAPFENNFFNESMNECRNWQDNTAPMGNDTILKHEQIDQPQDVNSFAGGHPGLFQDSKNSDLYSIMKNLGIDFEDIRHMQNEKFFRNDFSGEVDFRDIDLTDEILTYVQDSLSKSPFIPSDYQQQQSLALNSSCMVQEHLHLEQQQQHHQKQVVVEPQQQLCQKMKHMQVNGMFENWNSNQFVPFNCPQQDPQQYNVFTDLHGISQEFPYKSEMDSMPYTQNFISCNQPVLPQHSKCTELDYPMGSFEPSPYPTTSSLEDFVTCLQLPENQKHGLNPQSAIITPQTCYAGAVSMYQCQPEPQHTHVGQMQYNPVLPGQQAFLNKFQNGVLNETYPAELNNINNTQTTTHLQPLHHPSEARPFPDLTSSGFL
HSF1 activator – increases HSF-1 driven luciferase reporter signal. NIH3T3-HGL HSF-1 luciferase reporter, MG132, 8 h; 100% = twice DMSO control signal. activation, % at 9 µM. actives 1.7% (n = 300,000). AID 504408;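 active means mean replicate activation of at least 50% with a set share of replicates each reaching 50%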;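 further: 0% = median of the neutral control wells and 100% = twice that signal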
FXN GAA850 act – activators of GAA850 frataxin (FXN) promoter. HEK293 lucGAA850 FXN promoter luciferase reporter, 24 h; percent of 10 µM SAHA response. activation, % at 6 µM. actives 0.56% (n = 360,000). AID 540364;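 active means activation above the average of all compounds screened plus 3 SD, cutoff fixed separately per campaign, cut at about 7.5% in these data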;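 further: 0% = DMSO wells and 100% = 10 µM SAHA wells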
HSF1 inh – HSF1 inhibition; NIH3T3-HGL HSE-luciferase, MG132-induced, luminescence 8 h; active compounds read low; activity change, negative = inhibition, % at 7.5 µM (by protocol); actives 0.77% (n = 300,000);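 active means more than half of replicate wells show activity change below -50%, luminescence cut by over half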;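 further: luciferase reports HSF-1 transcriptional activity via heat shock element; 0% = median of DMSO wells and -100% = zero luminescence signal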
Numbers without * were called inactive; ? = inconclusive; . = no result given.

SMILES	AHR act	HSF1 activator	FXN GAA850 act	HSF1 inh
CCn1c(-c2cc3ccccc3cc2O)n[nH]c1=S	7	-3	-1	2
O=C(CCC(=O)OCC(F)(F)C(F)F)Nc1ccc(Cl)cc1	2	.	-5	.
C=CCNC(=S)N/N=C/c1ccc(-c2ccc(Cl)cc2Cl)o1	61*	-9	0	-3
CN1C(=O)/C(=C/c2cn(CC(=O)N3CCCCC3)c3ccccc23)NC1=S	.	.	0	.
Cc1ccc2c(c1)sc(=NC(=O)c1cccs1)n2C	56*	-43	-5	-31
Cc1ccccc1/C=N\NC(=O)c1ccccc1-n1cccc1	68*	14	2	7
CCOC(=O)N1CCN(S(=O)(=O)N2CCCC(C(=O)NCc3ccccc3Cl)C2)CC1 (configuration not stated)	2	-64	-2	-53*
CC1CCN(CCc2nc3cc(NC(=O)Nc4ccccc4)ccc3n2C)CC1	-3	177*	7	153
CSc1cnc2c(=O)n(C)c(=O)[nH]c2n1	1	1	1	-4
CS(=O)(=O)Oc1ccc2c(c1)O/C(=C\C=C\c1ccccc1)C2=O	-2	109*	1	56
COc1cc(/C=C2\SC(=S)N(NC(=O)c3cccnc3)C2=O)ccc1O	3	18	1	-1
COc1cc(-n2nc(C)c3c2OC(N)=C(C#N)C3c2ccccc2)c(Cl)c(Br)c1O (configuration not stated)	8	78*	0	53
CCn1c(C)cc(/C=C2/NC(=O)N(c3ccccc3)C2=O)c1C	27	-55	-2	-52*
O=C(O)Cc1sc(N/N=C\c2ccccc2)nc1-c1ccccc1	75*	60*	1	43
Cc1nc(N)sc1C(=O)N/N=C/c1ccc([N+](=O)[O-])cc1	29	27	1	6
COc1ccc(-c2cn[nH]c2-c2ccc(OCc3ccc([N+](=O)[O-])cc3)cc2O)cc1OC	14	57*	-4	30
COc1cc2ncnc(NCCCN3CCOCC3)c2cc1OC	0	7	1	3
COc1ccc2c(c1)CC/C2=N\OC(=O)c1ccccc1C	1	61*	7	22
CNC(=S)N/N=C/c1ccc2c(c1)OCCO2	7	18	6	9
Cc1cc(C(=O)N2CCC2(C)C(=O)Nc2cccc3c2CCCC3)nn1C (configuration not stated)	.	.	3	.
N#C/C(=C\c1cn(Cc2ccccc2)c2ccccc12)C(=O)NCc1ccco1	6	75*	-2	42
CC1C=CCC2C(=O)N(c3cccc(C(=O)Nc4ccc(Br)cc4)c3)C(=O)C12 (configuration not stated)	37	11	-3	0
O=C(COc1ccccc1)NC(=S)Nc1ccc2c3c(cccc13)CC2	3	9	2	10
COc1ccc(NC(=O)CSc2nnc(-c3ccccn3)n2N)cc1Cl	73*	6	-1	-6
O=C(NCCSCc1ccco1)Nc1cccc(Cl)c1	3	60*	3	21
SMILES	AHR act	HSF1 activator	FXN GAA850 act	HSF1 inh
CCC(=O)Nc1cccc(-c2cnc3ccccc3n2)c1	2	27	6	2
CCOCc1nnc(NC(=O)c2ccc3c(c2)OCO3)s1	122*	8	4	7
COc1cccc(N2C(=O)CC(NNc3nc4ccccc4s3)C2=O)c1 (configuration not stated)	0	69*	1	39
Cc1ccc(SCCCCN2CCOCC2)cc1	2	141*	0	113
COc1ccc2c(C)cc(N3CCCCCC3)nc2c1	2	?	-1	44
CCc1ccc(NC(=O)CCn2c(=O)c3cccn3c3ccccc32)cc1	50*	10	-2	6
Cc1n[nH]c(C)c1S(=O)(=O)Nc1ccc2c(c1)OCCO2	-1	-63	-7	-62*
CC1CN(Cc2ccccc2)c2nc3c(c(=O)n(CC(N)=O)c(=O)n3C)n2C1 (configuration not stated)	1	-6	2	-5
Cc1cccc2sc(NC(=O)c3ccc(Cl)s3)nc12	48*	32	1	11
Cn1c(-c2ccccc2)n[nH]c1=S	2	1	0	-14
CCn1nc(NC(=O)c2ccncc2)c2cc3cc(C)ccc3nc21	62*	-24	0	-8
Nc1c(C(=O)N2CCOCC2)sc2nc3c(cc12)CCCC3	49*	-12	-4	-10
CC(C)(Oc1ccc(Cl)cc1)C(=O)Nc1ccc2oc(-c3ccncc3)nc2c1	-6	110*	-1	54
COc1ccccc1NC(=O)c1cc([N+](=O)[O-])ccc1NCCN1C(=O)CCC1=O	51*	15	1	12
S=C1NC2(CCS1)Oc1ccccc1C1CC(c3ccccc3)=NN12 (configuration not stated)	.	13	.	-2
NS(=O)(=O)c1ccc(-c2ccc(/C=C3\C(=O)Nc4ccccc43)o2)cc1	74*	-4	.	-6
CCCN(CCC)S(=O)(=O)c1ccc(C(=O)Nc2nnc(-c3cc(OC)cc(OC)c3)o2)cc1	0	-19	2	-10
COc1ccccc1NC(=O)c1csc2c1CCCC2	69*	-1	0	9
Cn1cc(/C=N/n2cnc3sc4c(c3c2=O)CCCC4)c2ccccc21	19	-2	1	-6
CCCCc1c(C)nn(-c2nnc3c4ccccc4n(CC)c3n2)c1C	52*	4	0	-8
OCCn1c(CSc2nc3ccccc3n2CCO)nc2ccccc21	9	2	1	-3
Cc1cccc(CN2CCNC2=O)c1	1	-77	0	-71*
CC1CCCCN1C(=O)COC(=O)c1cc([N+](=O)[O-])ccc1N1CCOCC1 (configuration not stated)	2	13	0	2
CCn1c(SCC(=O)N/N=C/C=C\c2ccccc2[N+](=O)[O-])nc2ccccc21	33	7	0	-2
COc1ccc(-c2sc3ccc(N4CCOCC4)cc3c2C#Cc2ccsc2)cc1	23	.	4	.
SMILES	AHR act	HSF1 activator	FXN GAA850 act	HSF1 inh
CN(C)CCN1C(=O)C2C(C(=O)Nc3cc(Cl)cc(Cl)c3)C3C=CC2(O3)C1C(=O)NC1CCCCC1 (configuration not stated)	1	85*	3	46
COc1cc(NC(=O)C2Cc3ccccc3CN2S(C)(=O)=O)cc(OC)c1 (configuration not stated)	1	-9	2	-2
CCOc1cc(/C=N/O)ccc1OCc1ccc(F)cc1	27	23	7	8
C=CCNC(=O)/C(C#N)=C/c1c(N2CCN(c3ccc(OC)cc3)CC2)nc2c(C)cccn2c1=O	30	6	0	1
COc1ccc(-c2csc3ncnc(N4CCN(c5ccc(OC)cc5)CC4)c23)cc1	6	1	3	-4
COc1ccc(NC(=O)C2C3C=CC4(O3)C2C(=O)N(CCN2CCCCC2C)C4C(=O)NC2CCCC(C)C2C)cc1 (configuration not stated)	-1	-6	-1	-6
Cc1ccc([C@H]2C[C@@H](O)[C@H](n3cc(-c4ccc(F)cc4)nn3)CN2C(=O)C2CCCCC2)cc1	.	.	-3	.
CCOc1ccc(OCc2ccc(C(=O)O)o2)cc1	3	-3	2	-7
CCOc1ccc(NC(=S)Nc2cc(-c3ccccc3)[nH]n2)cc1	78*	-27	2	-28
